We go through four molecules from PubChem BioAssay.

SMILES strings stand for the structures. Inconclusive results are not listed. The source made the active and inactive calls. Cut-off read from the data, not from the text of the source, unless noted: active = percent of DMSO control GFP below about 86%; inactive = the rest, inconclusive results apart.

Test [1] can be described thus: rapamycin-like changes in RPL19A-GFP expression – cell-based, S. cerevisiae, multiplex flow cytometry, primary screen (AID 1862).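 Note: lower values mimic rapamycin by blocking the RPL19A rise seen in DMSO cells.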 The note with it: S. cerevisiae RPL19A-GFP strain, flow cytometry fluorescence, 3 h; at 10 µM; stronger effect = lower value.
The nature of test [2]: TOR pathway GLN3 branch reporter MEP2-GFP changes – S. cerevisiae, multiplex flow cytometry, primary screen (AID 1867;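 active = GFP response, as percent of the DMSO control, above the screen-wide mean plus 3 SD, about 139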;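 note: median GFP channel fluorescence of barcode-gated MEP2-GFP cells measured by flow cytometry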). The note with it: S. cerevisiae MEP2-GFP strain, 3 h, at 10 µM, stronger effect = higher value, 100% means same as DMSO wells. (In general: In flow cytometry, cells or beads pass a laser one at a time.)
The nature of test [3]: TOR pathway RTG branch CIT2 reporter changes – S. cerevisiae, GFP fusion, multiplex flow cytometry, primary screen (AID 1870;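 active = percent response above a set limit, the screen-wide mean plus 3 SD, cut at about 130% in these data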;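 note: barcoded CIT2-GFP strain pooled with four other GFP strains with rapamycin as positive control; median GFP fluorescence per well over plate mean of DMSO wells so 100% = DMSO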). Conditions: S. cerevisiae CIT2-GFP expression, 3 h, at 10 µM, stronger effect = higher value.
Test [4] is described as follows: TOR pathway LAP4-GFP level changes – S. cerevisiae, multiplex flow cytometry, primary screen (AID 1873;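 active = GFP signal, as percent of the solvent control, above the screen mean plus 3 SD, about 149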). The note with it: S. cerevisiae LAP4-GFP expression, 3 h, at 10 µM, stronger effect = higher value.
Test [5] is described as follows: yeast AGP1-GFP level changes, GLN3 branch – cell-based, multiplex flow cytometry, S. cerevisiae, primary screen (AID 1887;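 active = GFP signal above the screen-wide mean plus 3 SD, that is over about 124.5% of the solvent control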;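 note: AGP1-GFP fusion strain of S. cerevisiae within a five-strain barcoded multiplex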). Conditions: 3 h, at 10 µM, stronger effect = higher value.
A short description of test [6]: reduced mouse 2C T cell binding to pMHC/ICAM-1 vesicles – MLPCN validation set, flow cytometry, LFA-1/ICAM-1 modulator project, pilot screen (AID 2523;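 active = response below a set limit, under 55% cells CD8-positive and vesicle-bound, and CD8 cells' 90th-percentile brightness under 279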;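 for vesicle binding response: mean PE anti-B7-1 fluorescence of CD8+ cells relative to row control; 100% = QL9-loaded vesicles with DMSO vehicle in the same plate row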). The note with it: 2C mouse CD8+ T cells, at 7 µM, stronger effect = lower value; double positive events: measured here: CD8+/vesicle+ event percentage.
For test [7], the target named is Integrin beta-1 (Homo sapiens) + Integrin alpha-4 (Homo sapiens) (UniProt P13612+P05556). The experiment in a line: alpha4beta1 integrin LIBS antibody binding reduction – U937 cells, HUTS-21 mAb, flow cytometry, validation set, VLA-4 allosteric modulator project, pilot screen (AID 2674;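 active = inhibition above 50%, about 3 SD of the validation set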;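 note: antibody binding induced by the VLA-4 ligand LDV present at three times its Kd; 0% = LDV ligand with antibody and no compound and 100% = antibody without LDV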). Conditions: HUTS-21 LIBS mAb binding, at 6.7 µM, stronger effect = higher value, binding induced by LDV ligand.

A short description of test [8]: calorie-restriction mimetic ROS inhibitors, yeast – validation compound set, pilot screen (AID 2706;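 active = superoxide response below 65% of plate, a cut near 3 SD across the whole screen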;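 note: yeast exposed to compound for one week at 30 degrees C before staining; 100% = mean of all compound wells on the same plate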). The note with it: S. cerevisiae aging, superoxide DHE fluorescence; at 10 µM; stronger effect = lower value.
The target of test [9] is Beta-adrenergic receptor kinase 1 (Homo sapiens) (UniProt P25098). The experiment in a line: GRK2 binders displacing RNA aptamer, biochemical, validation, human GRK2, bead flow cytometry (AID 488806;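 active = aptamer binding inhibition above 30%, about 3 SD of noise from non-fluorescent compounds; inactive = inhibition at or below 30%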). The note with it: bead-bound GRK2, FAM-aptamer displacement, at 10 µM, stronger effect = higher value.
Test [10] has as its target Beta-2 adrenergic receptor (Homo sapiens) (UniProt P07550). The experiment in a line: agonist-induced loss of surface beta2AR – cell-based, FAP fluorogen, flow cytometry, validation set, pilot screen (AID 504459;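 active = percent response above 42, roughly 3 SD of non-fluorescent test compounds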;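 note: agonist-driven loss of surface beta2AR via internalization measured by FAP dye flow cytometry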). Conditions: Am2.2-beta2AR cells, at 10 µM, stronger effect = higher value.
Test [11] deals with AP-2 complex subunit beta (Homo sapiens) (UniProt P63010). The experiment in a line: beta-arrestin/AP2 interaction blockers – biochemical, validation set, GST-AP2 beads, flow cytometry, pilot screen (AID 504541;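 active = inhibition above 54%, about 3 SD of non-fluorescent compounds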;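 note: AP2 carries R879A mutation and is captured from E. coli lysate; bead-bound FITC arrestin peptide fluorescence measuring arrestin peptide binding to AP2; 0% = DMSO wells and 100% = excess unlabeled arrestin peptide control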). The note with it: FITC arrestin peptide, at 10 µM, stronger effect = higher value, AP2 beta2 appendage fragment, R879A mutant.
Test [12] in a line: cytosolic pH regulators acting via V-ATPase – S. cerevisiae, pHLuorin, HTS validation (AID 504600; in the data active = response above about 15%;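 note: plate controls were DMSO for no effect and reference compound for full effect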). The note with it: V-ATPase proton transport, at 10 µM, stronger effect = higher value.
Test [13] has as its system anti-desmoglein-3 scFv antibody binding to human DSG3. The experiment in a line: blockers of pathogenic pemphigus antibody–desmoglein-3 binding – biochemical, validation compound set, bead-based, flow cytometry, pilot screen (AID 588368;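 active = binding below the plate cutoff, the plate median minus 3 SD, with a reading above zero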;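 note: signal is the median channel fluorescence of bead-bound GFP antibody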). The note with it: Protein G beads, DSG3-Fc, scFv-GFP binding, at 10 µM, stronger effect = lower value.
A short description of test [14]: Nile Red efflux blockade in pump-expressing yeast – validation compound set, multiplex, phenotypic, pilot screen (AID 588506;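 active = efflux inhibition above 0.42, the validation set average plus 4 SD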;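 note: Nile Red retained in cells so higher fluorescence means more efflux inhibition; 0 = negative control wells and 1 = enniatin B 25 µM full block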). Conditions: S. cerevisiae pump-expressing triplex, Nile Red efflux flow cytometry; at 10 µM; stronger effect = higher value; the pumps come from Candida albicans.
Test [15] concerns the target ATP-binding cassette sub-family B member 6 (Homo sapiens) (UniProt Q9NP58). The experiment in a line: blockers of ABCB6-driven porphyrin uptake – K562-ABCB6 cells, flow cytometry, validation set, pilot screen (AID 588550;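 active = inhibition above the screen-wide mean plus 3 SD, about 51%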;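 note: 0% = DMSO wells and 100% = benzethonium chloride 70 µM positive control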). Conditions: K562-ABCB6 porphyrin accumulation, 1 h, at 10 µM, stronger effect = higher value.
Test [16] is described as follows: AML differentiation inducers, ER-HoxA9 marrow cells – cell-based, GFP/MAC1 double positive, flow cytometry, validation set, primary screen (AID 588685;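 active = differentiation response of at least 50%, scaled between solvent and reference control, from cells with both markers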;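 note: compound exposure lasts four days before antibody staining and flow analysis; 0% = DMSO wells and 100% = 5 µM fulvestrant positive control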). Conditions: stronger effect = higher value, normalized: vehicle 0, fulvestrant 100.

As a reminder, the inhibition is the change of the read-out against control, counted positive when it falls.

Sequence of AP-2 complex subunit beta (Homo sapiens) (P63010 whole entry, looked up, the tested form may be a part, one chain of several): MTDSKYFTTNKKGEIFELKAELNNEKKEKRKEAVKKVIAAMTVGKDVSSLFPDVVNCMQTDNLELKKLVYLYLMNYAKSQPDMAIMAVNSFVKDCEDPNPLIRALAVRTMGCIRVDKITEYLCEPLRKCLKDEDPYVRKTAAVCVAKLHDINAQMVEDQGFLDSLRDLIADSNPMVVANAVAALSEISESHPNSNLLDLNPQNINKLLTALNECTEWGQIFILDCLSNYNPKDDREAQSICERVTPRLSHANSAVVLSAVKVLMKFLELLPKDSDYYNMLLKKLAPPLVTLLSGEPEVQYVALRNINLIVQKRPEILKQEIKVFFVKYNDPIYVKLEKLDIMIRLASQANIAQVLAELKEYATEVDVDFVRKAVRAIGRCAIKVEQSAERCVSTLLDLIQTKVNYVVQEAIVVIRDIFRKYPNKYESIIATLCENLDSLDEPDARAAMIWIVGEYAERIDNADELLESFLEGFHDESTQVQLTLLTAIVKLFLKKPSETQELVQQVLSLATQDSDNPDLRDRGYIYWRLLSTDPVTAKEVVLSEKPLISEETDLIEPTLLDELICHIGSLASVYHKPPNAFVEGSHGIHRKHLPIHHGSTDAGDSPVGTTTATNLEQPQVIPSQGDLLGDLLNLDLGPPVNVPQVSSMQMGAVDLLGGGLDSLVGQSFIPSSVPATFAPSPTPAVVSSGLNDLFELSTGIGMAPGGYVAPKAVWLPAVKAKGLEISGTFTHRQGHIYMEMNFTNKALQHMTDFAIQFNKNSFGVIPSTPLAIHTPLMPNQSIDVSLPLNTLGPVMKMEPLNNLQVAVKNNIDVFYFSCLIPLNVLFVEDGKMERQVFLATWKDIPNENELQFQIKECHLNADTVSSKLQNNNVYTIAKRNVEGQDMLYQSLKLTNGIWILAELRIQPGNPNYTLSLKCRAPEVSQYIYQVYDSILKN
Sequence of ATP-binding cassette sub-family B member 6 (Homo sapiens) (Q9NP58 whole entry, looked up): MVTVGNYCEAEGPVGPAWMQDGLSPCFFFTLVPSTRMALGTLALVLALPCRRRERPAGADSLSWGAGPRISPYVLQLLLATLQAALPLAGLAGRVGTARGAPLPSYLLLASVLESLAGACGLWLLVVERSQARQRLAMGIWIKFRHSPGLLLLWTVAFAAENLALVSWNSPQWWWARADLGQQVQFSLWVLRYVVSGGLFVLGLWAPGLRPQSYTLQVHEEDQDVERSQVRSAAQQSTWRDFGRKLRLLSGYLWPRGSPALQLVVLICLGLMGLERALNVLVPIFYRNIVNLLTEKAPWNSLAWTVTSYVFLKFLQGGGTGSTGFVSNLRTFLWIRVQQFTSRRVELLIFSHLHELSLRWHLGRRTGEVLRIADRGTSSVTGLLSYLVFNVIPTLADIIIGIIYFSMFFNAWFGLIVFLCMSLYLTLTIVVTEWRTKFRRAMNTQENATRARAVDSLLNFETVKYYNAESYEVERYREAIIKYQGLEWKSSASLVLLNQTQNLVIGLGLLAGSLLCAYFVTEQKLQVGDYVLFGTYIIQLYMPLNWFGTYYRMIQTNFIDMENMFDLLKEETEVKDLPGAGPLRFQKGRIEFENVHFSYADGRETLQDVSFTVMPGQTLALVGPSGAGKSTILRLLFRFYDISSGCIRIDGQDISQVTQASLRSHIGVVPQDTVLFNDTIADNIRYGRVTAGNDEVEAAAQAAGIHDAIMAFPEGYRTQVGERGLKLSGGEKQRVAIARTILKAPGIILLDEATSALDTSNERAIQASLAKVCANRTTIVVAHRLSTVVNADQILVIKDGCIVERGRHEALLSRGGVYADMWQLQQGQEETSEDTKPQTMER
Sequence of Integrin beta-1 (Homo sapiens) + Integrin alpha-4 (Homo sapiens) (P05556 whole entry, looked up): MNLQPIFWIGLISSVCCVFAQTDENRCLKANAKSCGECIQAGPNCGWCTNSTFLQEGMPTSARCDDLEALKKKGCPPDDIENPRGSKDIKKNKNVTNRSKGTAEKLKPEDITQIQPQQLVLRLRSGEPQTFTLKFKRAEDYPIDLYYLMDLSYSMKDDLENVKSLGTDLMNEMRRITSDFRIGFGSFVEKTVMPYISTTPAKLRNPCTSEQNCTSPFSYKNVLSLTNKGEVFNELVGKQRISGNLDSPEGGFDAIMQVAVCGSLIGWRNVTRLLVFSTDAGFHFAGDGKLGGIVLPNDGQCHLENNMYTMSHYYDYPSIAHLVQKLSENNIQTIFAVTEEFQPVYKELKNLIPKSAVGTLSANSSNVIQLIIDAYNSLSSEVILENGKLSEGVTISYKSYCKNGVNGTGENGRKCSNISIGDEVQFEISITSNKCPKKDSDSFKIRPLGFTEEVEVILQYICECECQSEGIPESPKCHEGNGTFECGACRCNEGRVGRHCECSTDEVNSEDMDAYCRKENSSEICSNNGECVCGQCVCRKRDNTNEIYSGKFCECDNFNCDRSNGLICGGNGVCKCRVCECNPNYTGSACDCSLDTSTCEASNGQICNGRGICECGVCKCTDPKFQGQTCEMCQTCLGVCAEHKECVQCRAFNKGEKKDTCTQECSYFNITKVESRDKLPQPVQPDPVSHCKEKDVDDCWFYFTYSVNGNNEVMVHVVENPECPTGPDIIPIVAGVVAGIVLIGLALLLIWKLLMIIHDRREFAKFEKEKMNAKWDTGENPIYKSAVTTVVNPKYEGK
Sequence of Integrin beta-1 (Homo sapiens) + Integrin alpha-4 (Homo sapiens) (P13612 whole entry, looked up): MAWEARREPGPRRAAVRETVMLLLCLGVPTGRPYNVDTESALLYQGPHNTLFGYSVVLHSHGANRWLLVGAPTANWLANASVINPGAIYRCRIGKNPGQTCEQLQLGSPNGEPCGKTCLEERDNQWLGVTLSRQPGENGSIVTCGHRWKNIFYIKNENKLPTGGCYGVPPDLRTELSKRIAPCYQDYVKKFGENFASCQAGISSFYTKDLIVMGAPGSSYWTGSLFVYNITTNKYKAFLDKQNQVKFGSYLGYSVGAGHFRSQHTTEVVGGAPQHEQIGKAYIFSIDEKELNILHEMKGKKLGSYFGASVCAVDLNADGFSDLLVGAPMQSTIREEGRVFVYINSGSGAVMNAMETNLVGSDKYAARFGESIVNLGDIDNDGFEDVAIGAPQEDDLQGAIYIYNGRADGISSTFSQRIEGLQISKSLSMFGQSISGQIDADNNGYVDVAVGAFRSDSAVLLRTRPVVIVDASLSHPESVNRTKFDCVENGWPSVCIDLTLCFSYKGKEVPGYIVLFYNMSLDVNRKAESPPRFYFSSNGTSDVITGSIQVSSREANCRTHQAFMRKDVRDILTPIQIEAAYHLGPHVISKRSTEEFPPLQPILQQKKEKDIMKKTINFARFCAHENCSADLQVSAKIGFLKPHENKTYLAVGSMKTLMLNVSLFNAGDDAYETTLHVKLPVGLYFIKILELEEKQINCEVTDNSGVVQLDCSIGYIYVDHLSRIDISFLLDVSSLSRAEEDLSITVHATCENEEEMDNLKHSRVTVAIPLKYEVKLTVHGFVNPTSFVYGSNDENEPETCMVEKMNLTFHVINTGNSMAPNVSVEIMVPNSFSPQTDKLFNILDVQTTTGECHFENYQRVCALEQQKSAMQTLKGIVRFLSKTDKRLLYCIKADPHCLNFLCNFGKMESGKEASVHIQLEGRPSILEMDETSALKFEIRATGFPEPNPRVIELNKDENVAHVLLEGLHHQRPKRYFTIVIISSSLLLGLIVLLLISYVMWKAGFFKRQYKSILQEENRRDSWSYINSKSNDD
Sequence of Beta-adrenergic receptor kinase 1 (Homo sapiens) (P25098 whole entry, looked up): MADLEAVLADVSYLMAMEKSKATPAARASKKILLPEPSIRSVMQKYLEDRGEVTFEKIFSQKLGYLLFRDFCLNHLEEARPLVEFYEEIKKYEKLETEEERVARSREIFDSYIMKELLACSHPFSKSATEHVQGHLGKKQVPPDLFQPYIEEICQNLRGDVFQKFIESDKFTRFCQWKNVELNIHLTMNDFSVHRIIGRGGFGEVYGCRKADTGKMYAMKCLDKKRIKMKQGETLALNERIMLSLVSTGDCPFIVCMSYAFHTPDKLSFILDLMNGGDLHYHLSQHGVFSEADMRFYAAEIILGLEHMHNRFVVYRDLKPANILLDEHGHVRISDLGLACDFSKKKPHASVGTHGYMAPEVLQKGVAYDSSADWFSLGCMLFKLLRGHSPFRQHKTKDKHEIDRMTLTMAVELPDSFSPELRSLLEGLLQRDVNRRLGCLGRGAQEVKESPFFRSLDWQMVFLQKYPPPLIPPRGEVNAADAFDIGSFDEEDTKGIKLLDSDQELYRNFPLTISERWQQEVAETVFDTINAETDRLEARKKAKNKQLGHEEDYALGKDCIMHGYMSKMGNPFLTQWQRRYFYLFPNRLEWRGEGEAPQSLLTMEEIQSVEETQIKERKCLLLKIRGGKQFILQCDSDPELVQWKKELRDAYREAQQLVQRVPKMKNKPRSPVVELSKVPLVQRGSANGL
Sequence of Beta-2 adrenergic receptor (Homo sapiens) (P07550 whole entry, looked up): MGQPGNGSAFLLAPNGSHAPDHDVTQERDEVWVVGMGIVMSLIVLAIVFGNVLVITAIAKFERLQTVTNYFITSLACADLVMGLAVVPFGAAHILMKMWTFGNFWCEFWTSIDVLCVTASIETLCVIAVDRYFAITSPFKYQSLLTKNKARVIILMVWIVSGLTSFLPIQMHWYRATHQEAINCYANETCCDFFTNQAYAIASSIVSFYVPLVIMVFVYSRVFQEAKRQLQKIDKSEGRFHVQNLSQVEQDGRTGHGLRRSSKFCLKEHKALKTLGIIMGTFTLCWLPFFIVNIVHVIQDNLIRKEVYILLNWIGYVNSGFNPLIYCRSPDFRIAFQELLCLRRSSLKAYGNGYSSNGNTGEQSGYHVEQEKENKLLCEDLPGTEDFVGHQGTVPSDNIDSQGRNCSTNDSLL

For `CC(C)CN1CCN(Cc2ccc(C#CC(C)(C)O)cc2)CC1CCO` (stereo not drawn), in [1], the percent of DMSO control GFP is 92% (inactive). In addition, the GFP response vs DMSO is 132% (inactive) in [2] and 78.7% (inactive) in test [4]. Further, in [3], the percent response of DMSO control was 102% (inactive). The GFP response, % of DMSO in test [5] was 86.6% (inactive). The double positive events in [6] stood at 67.3%. Besides, in test [6], the vesicle binding response is 215% (inactive). In addition, the inhibition in test [7] is -8.09% (inactive); in test [11] it was 29.9% (inactive); in test [15], 9% (inactive). Moreover, the superoxide response (% of plate) in test [8] was 92.7% (inactive). For the same molecule, in test [9], the aptamer binding inhibition was 0% (inactive). For the same molecule, the response in [10] is -11.4% (inactive); in test [12] it was -6.34% (inactive). Besides, the binding (% of control) in test [13] is 98.3% (inactive). Also, the efflux inhibition (fraction of control) in [14] is 0.34 (inactive). For the same molecule, in test [16], the differentiation response is -2.46% (inactive).
Regarding `Cc1nc(NC(CC(C)C)C(=O)O)c2nc(C)oc2n1` (stereo not drawn), in test [1], the percent of DMSO control GFP is 97.4% (inactive). For the same molecule, the GFP response vs DMSO is 111% (inactive) in test [2] and 120% (inactive) in test [4]. Besides, the percent response of DMSO control in [3] is 90.1% (inactive). Also, in test [5], the GFP response, % of DMSO was 101% (inactive). In test [6], the double positive events worked out at 57.6%. For the same molecule, the vesicle binding response in test [6] is 121% (inactive). Moreover, the inhibition is -5.89% (inactive) in test [7], 4.51% (inactive) in [11] and 6% (inactive) in [15]. Moreover, the superoxide response (% of plate) in [8] was 95.4% (inactive). The aptamer binding inhibition in test [9] is 7% (inactive). Moreover, the response is 3.8% (inactive) in [10] and 3.4% (inactive) in test [12]. Besides, the binding (% of control) in test [13] was 102% (inactive). The efflux inhibition (fraction of control) in [14] was -0.13 (inactive). The differentiation response in test [16] was -28% (inactive).
Consider `Cc1nonc1CN(C)C(=O)c1ccc(OC2CCN(C(=O)c3cccnc3)CC2)cc1`, for which the percent of DMSO control GFP in [1] is 103% (inactive). The GFP response vs DMSO in [2] was 105% (inactive); in [4], 98% (inactive). In addition, the percent response of DMSO control in [3] is 109% (inactive). Moreover, the GFP response, % of DMSO in test [5] is 102% (inactive). Besides, the double positive events in test [6] amounted to 57.8%. Further, the vesicle binding response in test [6] is 176% (inactive). Moreover, the inhibition in test [7] was 12.3% (inactive); in test [11], -7.99% (inactive); in test [15] it was 12% (inactive). Besides, in test [8], the superoxide response (% of plate) is 94.8% (inactive). In addition, the aptamer binding inhibition in [9] was 0% (inactive). The response in [10] was -1.64% (inactive); in test [12], 2.88% (inactive). Moreover, the binding (% of control) in [13] was 103% (inactive). Moreover, the efflux inhibition (fraction of control) in test [14] was 0.05 (inactive). Besides, the differentiation response in [16] is -8.96% (inactive).
Turning to `COc1cc2c(cc1OC)/C(=C/c1ccc(Cl)cc1)C(=O)OC2`, the percent of DMSO control GFP in test [1] was 87.8% (inactive). In addition, the GFP response vs DMSO was 108% (inactive) in test [2] and 83.1% (inactive) in test [4]. In addition, in test [3], the percent response of DMSO control is 95.2% (inactive). The GFP response, % of DMSO in test [5] was 85.7% (inactive). Further, the double positive events in test [6] came out at 63.9%. In addition, the vesicle binding response in test [6] was 155% (inactive). In addition, the inhibition is -7.12% (inactive) in test [7], 10.1% (inactive) in [11] and 1% (inactive) in test [15]. Besides, the superoxide response (% of plate) in [8] was 95.8% (inactive). In test [9], the aptamer binding inhibition is 4% (inactive). In addition, the results for the response in [10] and in [12] were -8.94% (inactive) and -2.13% (inactive), respectively. Also, the binding (% of control) in test [13] was 104% (inactive). Moreover, the efflux inhibition (fraction of control) in test [14] was 0.3 (inactive). Moreover, the differentiation response in test [16] is -2.46% (inactive).
